Results as given in article PMC11006913.
Positions count from the first letter of the chain named.

Columns and labels:
Test in all cases: PBM; 200 nM protein, PBS
Conditions in all cases: dsDNA, one strand shown
[1] = target: T1, SIX6 (Homo sapiens, UniProt O95475 114-200, L167I)
T1 sequence: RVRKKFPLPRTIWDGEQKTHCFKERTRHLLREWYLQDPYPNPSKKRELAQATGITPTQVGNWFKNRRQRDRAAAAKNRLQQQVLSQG

[2] = target: T2, SIX6 (Homo sapiens, UniProt O95475 114-200, L143V)
T2 sequence: T1 sequence with L30V, I54L

[3] = target: T3, SIX6 (Homo sapiens, UniProt O95475 114-200, H141N)
T3 sequence: T1 sequence with H28N, I54L

[4] = target: T4, SIX6 (Homo sapiens, UniProt O95475 114-200, T165P)
T4 sequence: T1 sequence with T52P, I54L

[5] = target: T5, SIX6 (Homo sapiens, UniProt O95475 114-200, L167M)
T5 sequence: T1 sequence with I54M

[6] = target: T6, SIX6 (Homo sapiens, UniProt O95475 114-200, L143M)
T6 sequence: T1 sequence with L30M, I54L

[7] = target: T7, SIX6 (Homo sapiens, UniProt O95475 114-200, L143I)
T7 sequence: T1 sequence with L30I, I54L

[8] = target: T8, SIX6 (Homo sapiens, UniProt O95475 114-200, T165G)
T8 sequence: T1 sequence with T52G, I54L

[9] = target: T9, SIX6 (Homo sapiens, UniProt O95475 114-200, T139Q)
T9 sequence: T1 sequence with T26Q, I54L

[10] = target: T10, SIX6 (Homo sapiens, UniProt O95475 114-200, T165A)
T10 sequence: T1 sequence with T52A, I54L

[11] = target: T11, SIX6 (Homo sapiens, UniProt O95475 114-200, L167V)
T11 sequence: T1 sequence with I54V

[12] = target: T12, SIX6 (Homo sapiens, UniProt O95475 114-200)
T12 sequence: T1 sequence with I54L

[13] = target: T13, SIX6 (Homo sapiens, UniProt O95475 114-200, T165I)
T13 sequence: T1 sequence with T52I, I54L

| Sequence | binding signal [1] | binding signal [2] | binding signal [3] | binding signal [4] | binding signal [5] | binding signal [6] | binding signal [7] | binding signal [8] | binding signal [9] | binding signal [10] | binding signal [11] | binding signal [12] | binding signal [13] |
| --- | --- | --- | --- | --- | --- | --- | --- | --- | --- | --- | --- | --- | --- |
| GATATACC | 11.1 upbm affinity estimate (log intensity, higher = more binding, comparable within an allelic series) | 10.4 upbm affinity estimate (log intensity, higher = more binding, comparable within an allelic series) | 11.2 upbm affinity estimate (log intensity, higher = more binding, comparable within an allelic series) | 9.81 upbm affinity estimate (log intensity, higher = more binding, comparable within an allelic series) | 10.9 upbm affinity estimate (log intensity, higher = more binding, comparable within an allelic series) | 11 upbm affinity estimate (log intensity, higher = more binding, comparable within an allelic series) | 10.5 upbm affinity estimate (log intensity, higher = more binding, comparable within an allelic series) | 11.1 upbm affinity estimate (log intensity, higher = more binding, comparable within an allelic series) | 11.2 upbm affinity estimate (log intensity, higher = more binding, comparable within an allelic series) | 11.1 upbm affinity estimate (log intensity, higher = more binding, comparable within an allelic series) | 10.9 upbm affinity estimate (log intensity, higher = more binding, comparable within an allelic series) | 11 upbm affinity estimate (log intensity, higher = more binding, comparable within an allelic series) | 11.1 upbm affinity estimate (log intensity, higher = more binding, comparable within an allelic series) |
| GATCGATA | 11 upbm affinity estimate (log intensity, higher = more binding, comparable within an allelic series) | 10.3 upbm affinity estimate (log intensity, higher = more binding, comparable within an allelic series) | 11 upbm affinity estimate (log intensity, higher = more binding, comparable within an allelic series) | 9.87 upbm affinity estimate (log intensity, higher = more binding, comparable within an allelic series) | 10.5 upbm affinity estimate (log intensity, higher = more binding, comparable within an allelic series) | 10.8 upbm affinity estimate (log intensity, higher = more binding, comparable within an allelic series) | 10.4 upbm affinity estimate (log intensity, higher = more binding, comparable within an allelic series) | 11 upbm affinity estimate (log intensity, higher = more binding, comparable within an allelic series) | 11.2 upbm affinity estimate (log intensity, higher = more binding, comparable within an allelic series) | 10.9 upbm affinity estimate (log intensity, higher = more binding, comparable within an allelic series) | 10.8 upbm affinity estimate (log intensity, higher = more binding, comparable within an allelic series) | 10.9 upbm affinity estimate (log intensity, higher = more binding, comparable within an allelic series) | 10.8 upbm affinity estimate (log intensity, higher = more binding, comparable within an allelic series) |
| CCGGCGCC | 8.8 upbm affinity estimate (log intensity, higher = more binding, comparable within an allelic series) | 8.98 upbm affinity estimate (log intensity, higher = more binding, comparable within an allelic series) | 8.96 upbm affinity estimate (log intensity, higher = more binding, comparable within an allelic series) | 9.05 upbm affinity estimate (log intensity, higher = more binding, comparable within an allelic series) | 9 upbm affinity estimate (log intensity, higher = more binding, comparable within an allelic series) | 8.85 upbm affinity estimate (log intensity, higher = more binding, comparable within an allelic series) | 9.03 upbm affinity estimate (log intensity, higher = more binding, comparable within an allelic series) | 8.96 upbm affinity estimate (log intensity, higher = more binding, comparable within an allelic series) | 8.96 upbm affinity estimate (log intensity, higher = more binding, comparable within an allelic series) | 8.98 upbm affinity estimate (log intensity, higher = more binding, comparable within an allelic series) | 8.96 upbm affinity estimate (log intensity, higher = more binding, comparable within an allelic series) | 9.02 upbm affinity estimate (log intensity, higher = more binding, comparable within an allelic series) | 8.9 upbm affinity estimate (log intensity, higher = more binding, comparable within an allelic series) |
| TGATACCA | 11.3 upbm affinity estimate (log intensity, higher = more binding, comparable within an allelic series) | 10.5 upbm affinity estimate (log intensity, higher = more binding, comparable within an allelic series) | 11.3 upbm affinity estimate (log intensity, higher = more binding, comparable within an allelic series) | 9.8 upbm affinity estimate (log intensity, higher = more binding, comparable within an allelic series) | 10.7 upbm affinity estimate (log intensity, higher = more binding, comparable within an allelic series) | 11 upbm affinity estimate (log intensity, higher = more binding, comparable within an allelic series) | 10.6 upbm affinity estimate (log intensity, higher = more binding, comparable within an allelic series) | 11.5 upbm affinity estimate (log intensity, higher = more binding, comparable within an allelic series) | 11.3 upbm affinity estimate (log intensity, higher = more binding, comparable within an allelic series) | 11.4 upbm affinity estimate (log intensity, higher = more binding, comparable within an allelic series) | 11.1 upbm affinity estimate (log intensity, higher = more binding, comparable within an allelic series) | 11.2 upbm affinity estimate (log intensity, higher = more binding, comparable within an allelic series) | 11.1 upbm affinity estimate (log intensity, higher = more binding, comparable within an allelic series) |
| AGGCCCCG | 8.89 upbm affinity estimate (log intensity, higher = more binding, comparable within an allelic series) | 8.82 upbm affinity estimate (log intensity, higher = more binding, comparable within an allelic series) | 8.69 upbm affinity estimate (log intensity, higher = more binding, comparable within an allelic series) | 8.87 upbm affinity estimate (log intensity, higher = more binding, comparable within an allelic series) | 8.92 upbm affinity estimate (log intensity, higher = more binding, comparable within an allelic series) | 8.79 upbm affinity estimate (log intensity, higher = more binding, comparable within an allelic series) | 8.8 upbm affinity estimate (log intensity, higher = more binding, comparable within an allelic series) | 8.83 upbm affinity estimate (log intensity, higher = more binding, comparable within an allelic series) | 8.79 upbm affinity estimate (log intensity, higher = more binding, comparable within an allelic series) | 8.77 upbm affinity estimate (log intensity, higher = more binding, comparable within an allelic series) | 8.67 upbm affinity estimate (log intensity, higher = more binding, comparable within an allelic series) | 8.75 upbm affinity estimate (log intensity, higher = more binding, comparable within an allelic series) | 8.82 upbm affinity estimate (log intensity, higher = more binding, comparable within an allelic series) |
| GTATGATA | 11 upbm affinity estimate (log intensity, higher = more binding, comparable within an allelic series) | 10.5 upbm affinity estimate (log intensity, higher = more binding, comparable within an allelic series) | 11.1 upbm affinity estimate (log intensity, higher = more binding, comparable within an allelic series) | 10.1 upbm affinity estimate (log intensity, higher = more binding, comparable within an allelic series) | 10.6 upbm affinity estimate (log intensity, higher = more binding, comparable within an allelic series) | 11 upbm affinity estimate (log intensity, higher = more binding, comparable within an allelic series) | 10.5 upbm affinity estimate (log intensity, higher = more binding, comparable within an allelic series) | 11.2 upbm affinity estimate (log intensity, higher = more binding, comparable within an allelic series) | 11.2 upbm affinity estimate (log intensity, higher = more binding, comparable within an allelic series) | 11 upbm affinity estimate (log intensity, higher = more binding, comparable within an allelic series) | 10.9 upbm affinity estimate (log intensity, higher = more binding, comparable within an allelic series) | 11 upbm affinity estimate (log intensity, higher = more binding, comparable within an allelic series) | 10.9 upbm affinity estimate (log intensity, higher = more binding, comparable within an allelic series) |
